Source: PubChem BioAssay (National Center for Advancing Translational Sciences (NCATS))
Hits are enriched below; roughly 18% of the tested compounds scored in any of these assays.
HepG2 tox = kills HepG2 cells in TGF-b inhibitor counter-screen; HepG2 CAGA-GFP viability, ATP luminescence, 18 h; Potency, µM (titrated, usually from 46.1 µM), inactives show at the highest dose activity change, negative = cytotoxicity, most hits filed as cytotoxic; 410,000 tested, 0.76% active; AID 588856; also: potency is read from the fitted curve at half-maximal effect
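HepG2 CAGA-GFP cells (1000/well, DMEM with 1% FBS) received compound, then TGF-beta at 500 pg/mL final, and were incubated 18 hours at 37 degrees C. Viability was read by CellTiter-Glo luminescence. Media-only wells were set as complete cell-killing and DMSO as no toxicity.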
TDP1 inh = inhibitors of human tyrosyl-DNA phosphodiesterase TDP1; Q9NUW8; Potency, µM (doses to about 130 µM), without a hit: at the highest dose activity change, negative = inhibition, hits mostly inhibitors; recombinant TDP1, AlphaScreen DNA substrate cleavage; AID 485290; 350,000 tested, 0.28% active; also: potency is read from the fitted curve at half-maximal effect; % is scaled to controls: 0 for no effect and ±100 for the full control effect; nearly all actives have a fitted effect of over 40% in size
Target sequence (Q9NUW8 whole entry, looked up): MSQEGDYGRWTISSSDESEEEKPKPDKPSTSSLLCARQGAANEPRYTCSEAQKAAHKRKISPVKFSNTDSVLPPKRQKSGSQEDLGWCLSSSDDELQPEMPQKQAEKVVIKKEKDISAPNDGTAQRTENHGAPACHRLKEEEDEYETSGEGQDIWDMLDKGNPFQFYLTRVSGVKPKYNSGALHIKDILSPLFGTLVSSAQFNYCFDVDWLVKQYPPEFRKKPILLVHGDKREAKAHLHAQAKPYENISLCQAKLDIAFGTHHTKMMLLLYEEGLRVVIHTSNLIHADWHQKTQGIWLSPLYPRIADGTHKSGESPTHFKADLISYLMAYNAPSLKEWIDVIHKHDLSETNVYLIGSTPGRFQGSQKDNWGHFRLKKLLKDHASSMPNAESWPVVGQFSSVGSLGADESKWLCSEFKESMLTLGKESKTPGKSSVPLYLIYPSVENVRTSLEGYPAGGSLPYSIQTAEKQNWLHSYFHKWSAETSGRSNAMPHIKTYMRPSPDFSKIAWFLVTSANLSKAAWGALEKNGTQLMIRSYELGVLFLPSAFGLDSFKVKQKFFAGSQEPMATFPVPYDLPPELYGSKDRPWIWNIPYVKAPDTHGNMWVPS
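Here, a 5' biotin and 3' phosphotyrosine-FITC DNA oligonucleotide reports Tdp1 activity: intact substrate bridges AlphaScreen beads, while cleavage leaves a 3' phosphate and drops signal. All incubations at room temperature.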
DT40 TDP1 CPT = growth inhibition of DT40 Tdp1-/-;hTDP1 cells with camptothecin (screen for TDP1 inhibitors). chicken DT40 Tdp1-/-;hTDP1 cells + 20 nM CPT, ATP luminescence, 48 h. Potency, µM (series often up to 46.2 µM), without a hit: at the highest dose activity change, negative = growth inhibition, actives largely listed as inhibitors. 420,000 tested, 12% active. AID 686979; also: potency is read from the fitted curve at half-maximal effect; % is scaled to controls: 0 for no effect and ±100 for the full control effect; nearly all actives have a fitted effect of over 55% in size
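Chicken DT40 Tdp1-/- cells stably complemented with human TDP1 were seeded at 400 cells/well in medium containing 20 nM camptothecin, exposed to pin-transferred compounds, and grown at 37 °C for at least 48 hr. Viability was read as ATP luminescence.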
DT40 TDP1 no CPT = qHTS for Inhibitors of human tyrosyl-DNA phosphodiesterase 1 (TDP1): qHTS in cells in absence of CPT. DT40 Tdp1-/- hTDP1 cells, no CPT, ATP luminescence, 48 h. Potency, µM (series often up to 46.2 µM), inactives show at the top dose activity change, negative = growth inhibition, hits mostly inhibitors. 420,000 tested, 15% active. AID 686978, 2013; also: potency is read from the fitted curve at half-maximal effect; % is scaled to controls: 0 for no effect and ±100 for the full control effect; nearly all actives have a fitted effect of over 55% in size
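Chicken DT40 Tdp1-/- cells stably complemented with human TDP1 were seeded at 400 cells/well with DMSO in place of 20 nM camptothecin. After compound pinning, cells grew at least 48 hr at 37 °C; viability read by CellTiter-Glo luminescence.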
IL-1B inflam inh = inflammasome signaling inhibition, IL-1 beta readout; 360,000 tested, 4.7% active; AID 743279; THP-1 LPS/ATP IL-1B secretion, AlphaLISA, 16 h; stronger effect = lower value; activity change, % at 57.5 µM; in the data active = activity change below about -50%; inconclusive = mostly about -30% to -49%; also: % is scaled to controls: 0 for no effect and ±100 for the full control effect
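Secreted IL-1B measured by AlphaLISA bead assay after 16 h compound exposure of THP-1 cells; compounds (final up to 57.5 uM) added 1 h before LPS (250 ng/mL) and ATP (1.25 mM) stimulation; lower signal means less secretion.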
TGFb SMAD3 inh = blocks TGF-b signaling; HepG2 CAGA-GFP TGF-b/SMAD3 reporter, GFP fluorescence, 18 h; TGF-beta stimulated, 500 pg/mL final; Potency, µM (titrated, usually from 46.1 µM), inactives show at the highest dose activity, negative = inhibition, most hits filed as inhibitors; 410,000 tested, 1.2% active; AID 588855; also: potency is read from the fitted curve at half-maximal effect; % is scaled to controls: 0 for no effect and ±100 for the full control effect; nearly all actives have a fitted effect of over 65% in size
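Smad-responsive CAGA-GFP expression was quantified in HEPG2 cells exposed to compounds and 500 pg/mL final TGF-beta for 18 h at 37 degrees C; unstimulated wells defined full inhibition.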
* marks the source's active call; other numbers are inactive results; ? = inconclusive; nt = not tested or not shown; ! = not confirmed by another sample; [ ] = dose if it differs, or a comment. Unless noted, calls follow the shape of the dose curve; as a rule, active = well fitted curve in the direction sought with a large enough effect; inconclusive = small, poorly fitted or top-dose-only effect, or another doubt; inactive = no such curve, though single readings can be large; an effect the other way counts as inactive or inconclusive.

SMILES	HepG2 tox	TDP1 inh	DT40 TDP1 CPT	DT40 TDP1 no CPT	IL-1B inflam inh	TGFb SMAD3 inh
COc1ccccc1C1CCN(C(=O)c2ccccc2)CC1	-26.1%	nt	-27.5%	?	-16.1	-17.8%
COc1ccccc1N(C)S(=O)(=O)c1ccc(Cl)c(C(=O)NCC2(N(C)C)CCCCC2)c1	-14.4%	nt	?	8.2µM*	?	-15.5%
CCOc1ccc(/C=C/C(=O)c2ccccc2)cc1	-13.6%	-3.8%	?	?	?	?
COc1cccc(-c2ncc3ccccc3c2COC(=O)CCCC(=O)O)c1	-2.8%	1.3%	-27.0%	3.1%	9.0	5.9%
Fc1ccc(-c2cc3nc(-c4ccccc4)cc(N4CCN(CCN5CCOCC5)CC4)n3n2)cc1	-1.2%	3.8%	11.6µM*	7.31µM*	-74.3*	6.9%
CN(C)S(=O)(=O)c1cccc(NC(=O)c2ccc3nccnc3c2)c1	-6.1%	-2.8%	13µM*	23.1µM*	26.6	?
C[C@H](CO)N1C[C@H](C)[C@@H](CN(C)C(=O)Nc2ccccc2)Oc2c(NC(=O)Nc3ccc(C(F)(F)F)cc3)cccc2C1=O	-97.5%	-0.3%	13µM*	?	-8.8	15.8µM*
CCc1nc2ccc(C(=O)NCCC(C)C)cn2c1N(C)Cc1nccs1	-30.0%	nt	?	?	-21.3	-5.3%
COc1ccc(S(=O)(=O)N2CCCCCC2)cc1C(=O)Nc1ccccn1	-19.3%	4.4%	-17.1%	-8.2%	-2.0	-13.3%
COc1ccc(S(=O)(=O)N(CC(=O)Nc2ccccc2Cl)Cc2ccccc2)cc1	-11.5%	0.9%	nt	nt	nt	3.4%
CSc1ncnc2c1ncn2CCCNCCCN1CCCC1=O	-10.2%	nt	5.0%	1.6%	19.0	3.1%
CCOc1ccc(NC(=O)c2nc(SCc3ccccc3F)ncc2Cl)cc1	5.2%	nt	-9.0%	-23.3%	nt	6.2%
CCN(CC)CCCNC(=O)c1cn(CC)c2ccc(S(=O)(=O)N3CCc4ccccc4C3)cc2c1=O	-37.0%	5.3%	?	29.1µM*	-18.5	0.0%
CN(C)S(=O)(=O)c1cccc(C(=O)Nc2ccc3c(c2)CCC3)c1	1.5%	nt	16.4µM*	18.4µM*	-21.2	2.1%
COc1ccc(C(=O)Nc2ccc3[nH]c(-c4cccc(OC)c4)cc(=O)c3c2)cc1	13.2%	0.0%	1.03µM*	0.651µM*	80.7	?
Cc1ccc(C(=O)NC(=S)NNC(=O)c2ccccc2[N+](=O)[O-])cc1	-2.1%	10.4%	20.6µM*	?	0.0	5.8%
FC(F)(F)c1cccc(Sc2cc(C(F)(F)F)nc(-c3ccccn3)n2)c1	-0.5%	5.3%	18.4µM*	20.6µM*	6.0	-7.9%
Cc1cc(C)n(-c2nc3ccccc3nc2Nc2ccc(Cl)c(Cl)c2)n1	-5.3%	-4.3%[12.3 µM]	-4.7%	-14.5%	nt	-8.5%
O=C(Nc1nc2ccccc2[nH]1)c1ccc(Cl)c([N+](=O)[O-])c1	-3.7%	2.7%	?	?	-1.0	11.6%
COc1ccccc1NC1=C(NC(C)=O)C(=O)c2ccccc2C1=O	-108.6%	6.1%	18.4µM*	?	13.8	14.1µM*
COc1ccccc1OCC(=O)Nc1ccccc1C(=O)N1CCCCC1	-22.3%	3.0%	-5.1%	-13.1%	0.9	14.7%
O=C1c2cc([N+](=O)[O-])ccc2-c2cc(Cl)c(NC(=O)C(F)(F)F)cc21	-4.9%	nt	?	?	11.1	0.0%
CCCC(=O)Nc1c(C(=O)OCC)[nH]c2ccccc12	-23.7%	-3.3%	-21.0%	1.84µM*	-53.8*	6.6%
N=c1c2c(-c3ccccc3)c(-c3ccccc3)n(Cc3ccccc3)c2ncn1CCCn1ccnc1	-137.1%	5.9%	16.4µM*	?	-27.5	?
COc1ccccc1CCC(=O)Oc1ccc(C#N)cc1OC	-0.9%	3.4%	6.1%	24.4%	3.1	-10.0%
SMILES	HepG2 tox	TDP1 inh	DT40 TDP1 CPT	DT40 TDP1 no CPT	IL-1B inflam inh	TGFb SMAD3 inh
COC(=O)c1ccccc1NC(=O)C1CCCN(S(C)(=O)=O)C1 (stereo not given)	-2.0%	6.6%	-0.6%	-2.0%	20.4	-2.5%
Cc1ccc(-c2nnc(NC(=O)C3=COCCO3)o2)c(C)c1	-24.1%	-4.6%	-20.5%	-18.9%	-2.6	1.0%
O=C(c1cc(S(=O)(=O)N2CCCCC2)ccc1Cl)N1CCOCC1	1.3%	1.6%	11.1%	-25.6%	-6.3	-12.6%
CCOC(=O)c1ccc(NC2SC(=O)N(Cc3cccc(C(=O)O)c3)C2=O)cc1 (stereo not given)	-2.7%	nt	-6.6%	0.7%	nt	?
O=C(CSc1nc2cc(Cl)ccc2c(=O)n1Cc1ccco1)Nc1ccc(S(=O)(=O)N2CCOCC2)cc1	-4.2%	3.5%	-23.9%	-20.3%	-5.2	0.0%
CC12CCC(=O)N1C(C(=O)OCC(=O)Nc1ccc(Cl)c(Cl)c1)CS2 (stereo not given)	7.2%	6.0%	-19.1%	?	-57.8*	7.5%
CC1Cc2ccccc2N1C(=O)CSc1nnc2n1C(C)(C)Cc1ccccc1-2 (stereo not given)	-22.4%	6.6%	20.6µM*	20.6µM*	0.0	0.3%
CC(=O)Nc1cc(-c2ccc(CO)cc2)cn2c(-c3ccc(F)c(Cl)c3)cnc12	-5.0%	nt	?	?	-27.7	?
COc1cccc(/C=N/NC(=O)Cn2ccnc2C)c1	-4.7%	2.7%	-7.5%	-3.2%	26.8	6.6%
Cc1ccc(C)c(OCCC(=O)OCC(=O)Nc2cccc(S(=O)(=O)N3CCCC3)c2)c1	2.7%	nt	?	-27.8%	-3.9	4.0%
CC(=O)NC(Cc1c[nH]c2ccccc12)C(=O)OCC(=O)Nc1ccc2c(c1)OCO2 (stereo not given)	1.9%	6.1%	2.2%	-5.9%	9.3	0.0%
Cc1ccc(NNC(=O)c2ccno2)cc1Cl	-5.5%	0.0%	?	10.3µM*	49.3	-18.4%
COC(=O)[C@@]1(Cc2ccc(OC)cc2)[C@H]2c3cc(C(=O)N(C)C)n(Cc4ccccn4)c3C[C@H]2CN1C(=O)c1ccccc1	nt	18.9%	nt	nt	nt	nt
C=CCSc1nc(N)c(C(=O)Nc2ccccc2OC)cc1C(=O)Nc1ccccc1	-12.1%	2.3%	8.2µM*	8.2µM*	41.3	-9.2%
COc1ccccc1NC(=O)CCNS(=O)(=O)c1ccc2c(c1)CC(C)N2C(=O)C1CC1 (stereo not given)	-3.2%	0.3%	?	?	0.0	?
COCCNC(=O)CSc1nc2ccccc2c(=O)n1CCCC(=O)NCc1ccccc1	-6.5%	-11.4%	4.4%	-12.1%	-27.1	-0.3%
Cc1ccc(Sc2cc(C)nc(-c3ccccn3)n2)cc1	-19.3%	nt	6.51µM*	10.3µM*	33.6	-22.0%
NS(=O)(=O)c1ccc(NNC(=O)c2ccc(Br)o2)c([N+](=O)[O-])c1	7.7%	4.8%	?	?	?	-0.1%
